This is a sample that favours compounds with a hit; in the whole collection about 19% have one here.
DT40 TDP1 no CPT = qHTS for Inhibitors of human tyrosyl-DNA phosphodiesterase 1 (TDP1): qHTS in cells in absence of CPT | DT40 Tdp1-/- hTDP1 cells, no CPT, ATP luminescence, 48 h | Potency, µM (series often up to 46.2 µM), for inactives: at the highest dose activity change, negative = growth inhibition, most hits filed as inhibitors | 420,000 compounds, 15% hits; also: nearly all actives have a fitted effect of over 55% in size
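DT40 Tdp1-/-;hTDP1 cells, no CPT (DMSO vehicle only), 400 cells/well; compounds pin-transferred; ≥48 hr, 37 °C; CellTiter-Glo 30 min RT dark, luminescence read.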
RORgamma inh = qHTS for inhibitors of ROR gamma transcriptional activity; Nuclear receptor ROR-gamma (Mus musculus), P51450; Drosophila S2 Gal4-RORgamma UAS-luciferase reporter, 20 h; Potency, µM (doses to about 53.6 µM), inactives show top-dose activity change, negative = inhibition, most hits filed as inhibitors; 310,000 compounds, 5.4% hits; AID 2551, 2010; also: nearly all actives have a fitted effect of over 60% in size
Target sequence (P51450 whole entry, looked up, the tested form may be a part): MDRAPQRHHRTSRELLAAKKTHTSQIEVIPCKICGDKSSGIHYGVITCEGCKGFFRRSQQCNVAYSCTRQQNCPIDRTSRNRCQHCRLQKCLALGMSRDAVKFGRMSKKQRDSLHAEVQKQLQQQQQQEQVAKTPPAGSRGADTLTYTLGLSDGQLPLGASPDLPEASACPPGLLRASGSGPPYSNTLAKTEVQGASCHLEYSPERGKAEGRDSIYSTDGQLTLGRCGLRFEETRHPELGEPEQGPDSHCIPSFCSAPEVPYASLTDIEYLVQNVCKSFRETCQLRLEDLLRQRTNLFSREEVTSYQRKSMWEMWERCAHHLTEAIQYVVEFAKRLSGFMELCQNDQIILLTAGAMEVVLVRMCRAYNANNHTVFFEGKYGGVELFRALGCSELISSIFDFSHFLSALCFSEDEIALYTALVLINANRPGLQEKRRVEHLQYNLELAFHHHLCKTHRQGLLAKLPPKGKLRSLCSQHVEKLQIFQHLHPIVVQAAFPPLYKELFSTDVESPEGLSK
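Luciferase reporter read in Schneider cells carrying Gal4-RORγ (mouse) and UAS-Photinus luciferase; cells given compound 1 h before 700 uM copper sulfate induction, then incubated 20 h at ambient temperature.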
TDP1 block = qHTS Assay for Inhibitors of Tyrosyl-DNA Phosphodiesterase (TDP1). Tyrosyl-DNA phosphodiesterase 1 (Homo sapiens), Q9NUW8. recombinant TDP1, AlphaScreen DNA substrate cleavage. Potency, µM (titrated, usually from 130 µM), without a hit: top-dose activity change, negative = inhibition, hits mostly inhibitors. 350,000 compounds, 0.28% hits; also: nearly all actives have a fitted effect of over 40% in size
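AlphaScreen read-out: signal falls as enzyme removes the 3' tyrosine-FITC from a 5'-biotinylated DNA oligo (15 nM, 5 min, RT). Enzyme was E. coli-made recombinant Tdp1 at 1 nM, exposed to compound for 15 min beforehand; beads 10 ug/ml, 10 min.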
TDP1 cell CPT = qHTS for Inhibitors of human tyrosyl-DNA phosphodiesterase 1 (TDP1): qHTS in cells in presence of CPT; chicken DT40 Tdp1-/-;hTDP1 cells + 20 nM CPT, ATP luminescence, 48 h; Potency, µM (titrated, usually from 46.2 µM), for inactives: at the top dose activity change, negative = growth inhibition, hits mostly inhibitors; 420,000 compounds, 12% hits; also: nearly all actives have a fitted effect of over 55% in size
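Chicken DT40 Tdp1-/- cells complemented with human TDP1, 400 cells/well, exposed to compounds plus 20 nM camptothecin for at least 48 h at 37 C; viability read as ATP content by CellTiter-Glo luminescence.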
VP16 counter = VP16 counterscreen qHTS for inhibitors of ROR gamma transcriptional activity. Drosophila S2 Gal4-VP16 UAS-luciferase, luminescence, 20 h. Potency, µM (series often up to 53.6 µM), for inactives: at the top dose activity, negative = inhibition, actives largely listed as inhibitors. 310,000 compounds, 3.5% hits. AID 2546, 2010;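 also: Gal4-VP16 expression switched on by copper sulfate through the metallothionein promoter; nearly all actives have a fitted effect of over 50% in size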
* marks the source's active call; other numbers are inactive results; ? = inconclusive; / = no result given; ! = not active in a repeat; [ ] = dose if it differs, or a comment. Calls follow the shape of the dose curve; as a rule, active = well fitted curve in the direction sought with a large enough effect; inconclusive = small, poorly fitted or top-dose-only effect, or another doubt; inactive = no such curve, though single readings can be large; an effect the other way counts as inactive or inconclusive. % is scaled to controls: 0 for no effect and ±100 for the full control effect; potency is read from the fitted curve at half-maximal effect.

SMILES	DT40 TDP1 no CPT	RORgamma inh	TDP1 block	TDP1 cell CPT	VP16 counter
COc1ccc(C(CCN2CCOCC2)c2c(OC)cc(OC)c3ccc(=O)oc23)cc1 (centres undefined)	20.6µM*	/	1.9%[56.1 µM]	?	/
CCC(C(=O)Nc1cc(-c2nc3cccnc3s2)ccc1C)c1ccccc1 (centres undefined)	20.6µM*	/	3.9%	?	/
CC1Cc2ccccc2N1CC(=O)Nc1ccc(Cl)c(S(=O)(=O)N(C)C)c1 (centres undefined)	-1.2%	16.2%	7.2%	6.3%	7.9%
CC1CCN(C(=O)CSc2nc3c(c(=O)n(C)c(=O)n3C)n2C)CC1	-18.6%	16.5%	-3.2%	1.9%	7.7%
COc1cc(CN2C[C@@H](CO)O[C@@H](n3cnc4c(NCc5ccc(F)cc5)ncnc43)C2)cc(OC)c1OC	?	/	/	16.4µM*	/
COC(=O)c1[nH]c2ccccc2c1NS(=O)(=O)c1ccc(F)c(C)c1	-26.4%	2.3%	3.2%	?	0.3%
O=S(=O)(c1ccc(N2CCCC2c2nc3ccccc3s2)nc1)N1CCOCC1 (centres undefined)	?	37.5%	6.1%	-5.7%	26.7%
CCCCN(Cc1cc2cc(C)ccc2[nH]c1=O)C(=O)c1cccc(Cl)c1	?	/	3.7%	?	/
Nc1nc(SCc2ccccc2)ns1	5.6%	?	2.2%	1.6%	?
CCCN(Cc1cccs1)C(=O)Nc1cc(OC)ccc1OC	?	/	-2.9%	?	/
O=C(NCc1ccc(Cl)cc1)C1CCC(=O)N(C2CC2)C1 (centres undefined)	-7.8%	10.0%	-1.7%	0.2%	-2.5%
Cc1ccc(C(=O)NNC(=S)NC(=O)c2ccc(Cl)cc2Cl)cc1	?	-27.1%	12.7%	?	7.4%
Fc1ccccc1NC(=S)N(CCN1CCCCCC1)Cc1cccs1	-0.2%	12.0%	5.3%	0.5%	-3.4%[10 µM]
C[C@]12CCC(=O)C=C1CC[C@@H]1[C@@H]2[C@@H](O)C[C@@]2(C)[C@H]1CC[C@]2(O)C(=O)COC(=O)CCC(=O)O	8.41µM*!	?	11.0%	?	1.1%
CCNc1ncc2nc(CCc3ccccc3)c(=O)n(Cc3ccc(F)cc3)c2n1	0.5%	-20.2%	/	-10.3%	4.6%
CC(NNC(=S)N1CCCCCC1)c1ccc2ccccc2n1 (centres undefined)	0.0082µM*	/	/	0.0082µM*	/
CCCCNc1c(-c2ccc(OC)c(SC3CCCCC3)c2)nc2cnccn12	?	/	-8.9%	?	/
COc1ccc(Cl)cc1NC(=O)c1ccccc1C	-24.2%	-2.1%	-2.2%	-24.0%	28.4%
COc1cccc(CNC(=O)CCC2CCCN(C/C=C/c3ccccc3OC)C2)c1 (centres undefined)	23.1µM*	-0.8%	-5.4%	?	-8.9%
CCCC(=O)N(Cc1cc(=O)[nH]c2ccccc12)c1cccc(C)c1	?	-2.0%	/	-12.6%	-1.6%
COC(=O)/C=C1\S/C(=N/N=C/c2ccco2)NC1=O	3.3%	7.08µM*	0.0%	-4.7%	-15.8%[10 µM]
CCOC(=O)Nc1sc2nc(C)cc(C)c2c1-n1cccc1	9.2µM*	-3.8%	1.0%	23.1µM*	0.1%
Cc1cc(C)c2c(NC(=O)c3ccccc3)c(C(=O)Nc3ccc(F)cc3)sc2n1	?	/	7.0%	?	/
CC(C)CNC(=S)NC(=O)c1ccc(F)cc1	?	7.94µM*	0.6%	18.4µM*	?
O=C(NNC(=O)c1ccccc1Cl)c1ccccc1Cl	-0.9%	-21.4%	0.0%	-2.0%	-1.5%
Cn1c(CSc2nc3ccccc3n2C)nc2ccccc21	-11.8%	10µM*	5.8%	-23.1%	-22.6%
COc1ccc(CC(N)c2csc(NC(=O)Nc3ccccc3Cc3ccccc3)n2)cc1 (centres undefined)	16.4µM*	/	/	20.6µM*	/
Cc1ccc(S[C@@H](CCN2CC[C@H](C)CCC2=O)c2ccccc2)cc1	16.4µM*	?	/	?	-7.2%
